High-throughput results: PubChem, several laboratories
Shown are actives, neighbours in structure and some others; about 3.6% of the full set was active somewhere.
Autofluor counter: flagged as autofluorescent in microsphere protease counterscreen | fluorescence intensity (no concentration beside the values) | compound autofluorescence counterscreen, microsphere flow cytometry; stronger effect = higher value | AID 624483 | actives 3.1% (n = 360,000); in the data active = fluorescence intensity above about 16000; inconclusive = no clear call, values can overlap the other calls
BoNT A protease: BoNT/A light chain protease inhibitors, primary screen, biochemical, flow cytometry, MLPCN library | Botulinum neurotoxin type A light chain protease (Clostridium botulinum A str. ATCC 3502) | multiplex microsphere protease substrate cleavage | inhibition, % at 10 µM | actives 0.17% (n = 360,000) | AID 588499, 2011; note: plate controls were buffer without enzyme for full effect and enzyme alone for no effect
MazF activator: activators of E. coli MazEF toxin-antitoxin RNase, primary screen, biochemical, fluorescence, uHTS. Endoribonuclease toxin MazF (Escherichia coli (strain K12)), P0AE70. FAM/BHQ RNA-DNA oligo cleavage fluorescence, 5 h. AID 504720, 2011. actives 0.32% (n = 350,000). activation, % at 20 µM; in the data active = activation above about 50%
Target sequence (P0AE70 whole entry, looked up): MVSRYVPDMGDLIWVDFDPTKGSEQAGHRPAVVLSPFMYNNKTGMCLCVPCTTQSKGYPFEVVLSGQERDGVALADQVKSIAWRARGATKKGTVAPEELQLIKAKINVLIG
BoNT F protease: BoNT/F light chain protease inhibitors, primary screen, biochemical, flow cytometry, MLPCN library; Botulinum neurotoxin type F light chain protease (Clostridium botulinum); Multiplex microsphere protease cleavage assay; AID 588497, 2011; inhibition, % at 10 µM; actives 0.22% (n = 360,000); in the data active = inhibition above about 35%, passing the limit was not always enough; inconclusive = no clear call, values can overlap the other calls; note: plate controls were buffer without enzyme for full effect and enzyme alone for no effect
Anthrax LF inh2: Bacillus anthracis LF protease inhibitors, primary screen, biochemical, multiplex microsphere, MLPCN library; Lethal factor (Bacillus anthracis), P15917; multiplex microsphere protease cleavage assay; inhibition, % at 10 µM; actives 0.12% (n = 360,000); note: plate controls were buffer without enzyme for full effect and enzyme alone for no effect
* marks the source's active call; other numbers are inactive results; ? = inconclusive; nt = no result shown. Cut-off read from the data, not from the text of the source, unless noted: active = inhibition above about 30%; inconclusive = no clear call, values can overlap the other calls; inactive = below that.

SMILES	Autofluor counter	BoNT A protease	MazF activator	BoNT F protease	Anthrax LF inh2
CC1=C(C#N)C(NC(=O)c2ccc(C)cc2)(C(F)(F)F)C(=O)N1 (configuration not stated)	19042*	6	4	5	0
CC(NC(=O)COc1ccccc1-c1ccccc1)c1ccccc1 (configuration not stated)	2487	-1	6	-2	-1
O=C(OCC#CCSc1nnc(-c2ccccc2)o1)c1ccco1	4565	0	1	-1	6
CC(Nn1cnnc1)c1cc(Cl)ccc1O (configuration not stated)	3629	0	-23	-4	0
O=c1c2ccc(Cl)cc2[nH]c(=S)n1Cc1cccnc1	21022*	4	2	7	-4
CCN(CC)c1nc2ccccc2nc1-n1nc(C)cc1C	24280*	?	0	0	-2
COc1cccc(-c2nnc(SCC(=O)Nc3ccc(OC)c(OC)c3)n2N)c1	23134*	-2	3	-4	-1
COc1ccc(CCNC(=S)NC(=O)c2ccccc2)cc1OC	23568*	-1	-3	0	0
Cc1cc(C)n(-c2ccccc2[N+](=O)[O-])n1	3572	0	-31	2	4
COc1ccc(S[C@@H](CCN2CC[C@H](O)CCC2=O)c2ccccc2)cc1	3646	0	6	-1	4
Cc1onc(-c2ccccc2)c1C(=O)Nc1cccnc1	2427	0	-1	-5	3
Nc1nnc(SCc2ccc(F)cc2)s1	23088*	?	-1	-1	0
CC(=O)Nc1ccc(SCc2c(C)noc2C)cc1	3175	0	3	27	30*
COc1ccccc1C(=O)Nc1cccc2cccnc12	3468	-1	8	-4	-12
COc1ccc(-n2nc(C(=O)NCc3ccco3)c3ccccc3c2=O)cc1	19127*	5	-7	4	-1
COC(=O)c1ccc(OC(=O)CN2C(=O)c3ccccc3C2=O)cc1	3709	-6	-3	?	38*
O=c1cc(-c2ccccc2)nc(SCc2ccc(F)cc2)[nH]1	2557	0	8	1	-1
CCn1c(/C=C/c2ccc(O)c(O)c2)nc2ccccc2c1=O	3365	1	121*	-16	17
CCOC(=O)C1CCCN(C(=O)c2ccc3c(c2)OCO3)C1 (configuration not stated)	6270	1	6	5	-6
COC(=O)CC1COc2ccccc2N1C(=O)c1ccc(Cl)cc1 (configuration not stated)	23189*	-2	6	-1	-7
CCOc1ccc2c(c1)S/C(=C\c1cccs1)C(=O)N2	3182	0	77*	6	-8
O=C(COC(=O)c1ccc(Br)o1)Nc1ccc(N2CCOCC2)cc1	4687	-1	10	-12	-3
COc1ccc(OC)c(-c2cc(C(=O)Nc3cc(C)n(Cc4ccc(Cl)cc4)n3)no2)c1	23480*	-2	-28	-3	-7
Cn1c(=O)cc(OCCCC(=O)NCc2ccccn2)c2ccccc21	?	0	-1	5	?
CCN(CC)S(=O)(=O)c1cc(F)ccc1OC	3909	0	-3	-6	-4
SMILES	Autofluor counter	BoNT A protease	MazF activator	BoNT F protease	Anthrax LF inh2
COC(=O)Cc1c(C)nc2nc(NCc3ccc(Cl)cc3)[nH]n2c1=O	9208	0	-4	-4	1
CCNC(=S)NNC(=O)c1cccnc1	6606	-1	10	-17	-3
COc1cccc(C(=O)N2CCC[C@H]2C(=O)N2CCC[C@H]2C(=O)NCc2ccncc2)c1	5567	0	nt	-8	-8
c1ccc(CNc2ncn[nH]2)cc1	2912	0	4	4	4
Cc1ccc2[nH]cc(CCNC(=O)CN3C(=O)c4ccccc4C3=O)c2c1	2612	0	1	-1	0
CCOC(=O)c1cc(CC)sc1NC(=O)Cc1ccccc1	20942*	?	-1	-3	-4
C=CCNC(=O)c1ccc(C(=O)c2ccccc2)cc1	23162*	0	8	2	0
O=C(NCc1ccco1)c1c(Cl)cccc1Cl	2941	0	-6	-2	-1
